In the library only some 2.8% were active in any assay of this set; here they are far more common.
PI5P4Ka inh: qHTS for Inhibitors of phosphatidylinositol 5-phosphate 4-kinase (PI5P4K) | 330,000 compounds, 1.2% hits | PI5P4Kalpha enzyme, ADP-Glo luminescence, 60 min; stronger effect = lower value | max response, % | AID 652105, 2013 | Phosphatidylinositol 5-phosphate 4-kinase type-2 alpha (Homo sapiens), P48426; active means max response of -50% or lower; inconclusive means between -30% and -50%; inactive means -30% or higher; further: value at the top dose of about 77 µM
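Quantitative HTS of the MLSMR library against PI5P4Kalpha with substrate. ATP added last at 5 microM final; room temperature, 60 minutes. Remaining ATP depleted, ADP converted and read as luminescence.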
Pol kappa inh-1: qHTS for Inhibitors of Polymerase Kappa; DNA polymerase kappa (Homo sapiens), Q9UBT6; purified Pol kappa, fluorescent DNA synthesis assay, 10 min; Potency, µM (highest dose often 107 µM), usual class: inhibitors; 400,000 compounds, 0.53% hits; AID 588579, 2011
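50 nM final substrate added after 15 min RT preincubation of 10 nM Pol kappa with compound; fluorescence read at 0 and 10 min.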
POLI inh: qHTS for Inhibitors of Polymerase Iota; DNA polymerase iota (Homo sapiens), Q9UNA4; Pol iota fluorescent replication assay, 10 min; Potency, µM (doses to about 115 µM), actives largely listed as inhibitors; 390,000 compounds, 1% hits
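Fluorescent replication assay read twice, at 0 min and 10 min after adding 50 nM (final) substrate. Enzyme (10 nM) and compounds were first incubated 15 min at room temperature; enzyme-free buffer wells were negative controls.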
Pol eta inh-1: qHTS for Inhibitors of Polymerase Eta. DNA polymerase eta (Homo sapiens), Q9Y253. recombinant Pol eta, fluorescent DNA replication assay. Potency, µM (doses to about 114 µM), usual class: inhibitors. 390,000 compounds, 1.2% hits. AID 588591, 2011
Target sequence (Q9Y253 whole entry, looked up): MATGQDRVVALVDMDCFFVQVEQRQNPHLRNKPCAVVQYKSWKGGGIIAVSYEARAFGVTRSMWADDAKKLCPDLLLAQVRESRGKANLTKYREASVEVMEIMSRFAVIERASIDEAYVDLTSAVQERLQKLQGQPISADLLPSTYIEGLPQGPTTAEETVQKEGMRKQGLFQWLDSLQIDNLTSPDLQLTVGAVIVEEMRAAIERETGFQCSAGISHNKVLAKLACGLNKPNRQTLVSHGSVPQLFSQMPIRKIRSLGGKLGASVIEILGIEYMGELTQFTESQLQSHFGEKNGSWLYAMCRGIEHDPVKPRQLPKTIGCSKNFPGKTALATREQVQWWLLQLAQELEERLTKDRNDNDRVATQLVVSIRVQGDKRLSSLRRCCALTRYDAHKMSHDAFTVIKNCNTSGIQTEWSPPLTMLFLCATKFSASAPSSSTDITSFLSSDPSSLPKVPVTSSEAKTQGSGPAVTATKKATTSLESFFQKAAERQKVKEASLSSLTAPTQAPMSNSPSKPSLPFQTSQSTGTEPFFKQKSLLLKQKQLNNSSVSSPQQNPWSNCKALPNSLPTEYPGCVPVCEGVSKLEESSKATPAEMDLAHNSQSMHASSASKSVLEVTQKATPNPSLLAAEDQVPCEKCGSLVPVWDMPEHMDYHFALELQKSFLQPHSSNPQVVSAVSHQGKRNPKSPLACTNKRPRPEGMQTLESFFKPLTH
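Pol eta (10 nM) was preincubated with compounds for 15 min at room temperature, after which fluorescent replication substrate (50 nM final) was added to start the reaction. Fluorescence was read kinetically at 0 and 10 min.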
WRN helicase inh-1: qHTS for Inhibitors of WRN Helicase; Bifunctional 3'-5' exonuclease/ATP-dependent helicase WRN (Homo sapiens), Q14191; WRN helicase unwinding, fluorescent forked duplex, kinetic; Potency, µM (top dose mostly 114 µM), most hits filed as inhibitors; 360,000 compounds, 0.46% hits; further: nearly all actives have a fitted effect of over 55% in size
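Kinetic fluorescence helicase assay: unwinding of a quenched forked DNA duplex (100 nM final) with 2 mM ATP final raises red fluorescence (525/598 nm). Compounds sat 15 min at room temperature with 20 nM WRN beforehand.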
Pol beta inh: qHTS Assay for Inhibitors of DNA Polymerase Beta; Pol beta primer extension/strand displacement, fluorescence kinetic; Potency, µM (doses to about 114 µM), usual class: inhibitors; 340,000 compounds, 1.3% hits
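Values derive from four-parameter Hill fits of normalized kinetic data: reads at 0 and 10 min following addition of 50 nM substrate to 10 nM Pol beta preincubated 15 min with compound.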
PGK validate: qHTS for inhibitors of Phosphogylcerate Kinase: Hit Validation Screen. 500 compounds, 79% hits. shares compounds with Pol kappa inh-1. TbPGK coupled GAPDH assay, Kinase-Glo luminescence. AID 686980, 2013. Potency, µM (doses to about 57.5 µM), most hits filed as inhibitors; further: nearly all actives have a fitted effect of over 65% in size
POLI cherry-pick: qHTS for Inhibitors of Polymerase Iota: Confirmatory Assay for Cherry-picked Compounds; 1,500 compounds, 77% hits; Potency, µM, usual class: inhibitors; Pol iota primer extension, TAMRA/BHQ fluorescence; shares compounds with Pol kappa inh-1; AID 720496, 2013
Pol kappa inh-2: qHTS for Inhibitors of Polymerase Kappa: Confirmatory Assay for Cherry-picked Compounds; shares compounds with Pol eta inh-1; purified Pol-kappa, fluorescent strand-displacement substrate; Potency, µM, most hits filed as inhibitors; 920 compounds, 76% hits
Pol eta inh-2: qHTS for Inhibitors of Polymerase Eta: Confirmatory Assay for Cherry-picked Compounds | Potency, µM, usual class: inhibitors | 2,600 compounds, 64% hits | AID 720502, 2013 | Pol eta primer extension, TAMRA/BHQ fluorescence, 10 min | shares compounds with Pol eta inh-1
WRN helicase inh-2: qHTS for Inhibitors of WRN Helicase: Confirmatory Assay for Cherry-picked Compounds; shares compounds with WRN helicase inh-1; 610 compounds, 63% hits; WRN helicase DNA unwinding, fluorescence kinetic; Potency, µM (highest dose often 57.1 µM), usual class: inhibitors; AID 720497, 2013; further: nearly all actives have a fitted effect of over 65% in size
TO displacement: qHTS for Inhibitors of WRN Helicase: Thiazole Orange DNA Binding Counterscreen | Potency, µM (titrated, usually from 57.1 µM), most hits filed as inhibitors | AID 720499, 2013 | shares compounds with WRN helicase inh-1 | 610 compounds, 10% hits | thiazole orange DNA binding displacement, fluorescence;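 further: drop in dye fluorescence marks compound binding to DNA; nearly all actives have a fitted effect of over 60% in size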
BLM helicase inh: qHTS for Inhibitors of WRN Helicase: BLM Helicase Counterscreen for WRN Inhibitors; Potency, µM (doses to about 57.1 µM), usual class: inhibitors; Recombinant BLM helicase DNA unwinding, red fluorescence; 610 compounds, 60% hits; shares compounds with WRN helicase inh-1; further: nearly all actives have a fitted effect of over 60% in size
A number is an active result; 0 = inactive; ? = inconclusive; - = no result shown; ! = a repeat was not active; [ ] = another dose, or the depositor's remark. Unless noted, the call rests on the fitted dose curve; in most records, active means well fitted curve in the direction sought with a large enough effect; inconclusive means small, poorly fitted or top-dose-only effect, or another doubt; inactive means no such curve, though single readings can be large; an effect the other way counts as inactive or inconclusive.

SMILES	PI5P4Ka inh	Pol kappa inh-1	POLI inh	Pol eta inh-1	WRN helicase inh-1	Pol beta inh	PGK validate	POLI cherry-pick	Pol eta inh-2	WRN helicase inh-2	TO displacement	BLM helicase inh	others
O=S(=O)(c1ccccc1F)N1CCN(c2nc(-c3cccs3)nc3ccccc23)CC1	-	0	0	-	-	-	-	-	-	-	-	-
O=C(CCN1C(=O)/C(=C/C=C/c2ccccc2)SC1=S)Nc1cccnc1	0	0	?	5µM	?	0	-	9.5	-	?	0	?
CC(C)(C)CC(=O)Nc1cc2c3c(c1)CCN3C(=O)CC2	0	0	0	0	0	0	-	-	-	-	-	-
O=C(/C=C/c1ccco1)Nc1ccc(Cl)c(S(=O)(=O)N2CCOCC2)c1	0	0	0	0	0	0	-	-	-	-	-	-
CCOC(=O)C1(C)CCN1C(=O)c1ccccc1Br (stereo unspecified)	0	-	-	-	0	-	-	-	-	-	-	-
CCN(CC)CCCNc1nc2ccccc2c2[nH]c3ccc(OC)cc3c12	0	18µM	18µM	10µM	25µM	-	-	3	30	6.8µM	?	?	Pol kappa inh-2=3.4
O=C(O)c1cc(-c2ccc(/C=C3\NC(=O)N(c4ccc(Cl)cc4)C3=O)o2)ccc1Cl	?	10µM	10µM	3.5µM	35µM	6.3µM	21µM	21	5.4	6.8µM	?	24µM	Pol kappa inh-2=17
O=C(O)c1cccc(-n2cccc2/C=N/O)c1	?	35µM	11µM	3.2µM	?	13µM	-	19	30	24µM	0	19µM
O=C1NN(c2ccccc2)C(=O)/C1=C/c1ccc(-c2ccc(Cl)c(C(=O)O)c2)o1	0	?	?	7.1µM	35µM	13µM	-	42	30	19µM	0	?
CCC1(C)CC2(CCCN(CCC(=O)c3ccccc3)C2)CCO1 (stereo unspecified)	0	0	0	0	0	0	-	-	-	-	-	-
COc1ccc2nc3cc(Cl)ccc3c(C#N)c2c1	0	0	0	0	0	0	-	-	-	-	-	-
COc1cccc(CNC(=O)CCC2CCCN(C(=O)c3ccc(OC)o3)C2)c1 (stereo unspecified)	0	0	0	0	0	0	-	-	-	-	-	-
O=C(O)/C(=C\c1cccc(C(F)(F)F)c1)c1ccc(S(=O)(=O)N2CCCC2)s1	0	0	?	?	0	-	-	-	-	-	-	-
Cc1ccc(C(C)C)c2c1C(c1ccc3c(c1)OCO3)CC(=O)O2 (stereo unspecified)	0	0	0	0	0	-	-	-	-	-	-	-
CCN(c1ccccc1)S(=O)(=O)c1cc(C(=O)OCC(=O)c2c(N)n(C)c(=O)n(C)c2=O)ccc1C	0	?	25µM	4.5µM	32µM	-	-	30	27	24µM	?	7.6µM	Pol kappa inh-2=12
O=C1CC(c2ccco2)CC(O)=C1C=Nc1cc(Cl)ccc1O (stereo unspecified)	0	?	?	35µM	?	20µM	-	42	30	22µM	0	7.6µM
CC(C(=O)O)N1C(=O)/C(=C/C=C/c2ccco2)SC1=S (stereo unspecified)	-101	1.3µM	0.79µM	0.79µM	2.4µM	1.3µM	2.9µM	1.9	1.3	0.54µM	0	0.96µM
CCOc1ccc(-c2nc(SCC(=O)Nc3ccc(C)c(C)c3)n3[nH]c(=O)cc3n2)cc1	-	0	?	50.1µM	-	3.16µM	16.3µM	26.7	84.9	15.2µM	0	3.04µM
COc1ccc(OC)c(N2C(=O)[C@@H]3C(c4ccccc4Cl)=NO[C@@H]3C2=O)c1	-65.6	20µM	3.55µM	1.26µM	39.8µM	0	5.8µM	16.8	16.9	21.5µM	?	17.1µM
COC(=O)CCc1ccc(O)cc1	0	0	0	0	0	0	-	-	-	-	-	-
O[C@@H]1[C@@H]2c3cc4c(cc3CN3CCC(=C[C@@H]1O)[C@H]23)OCO4	-	0[12 µM]	-	-	-	-	-	-	-	-	-	-
O=C(CCCN1C(=O)/C(=C/c2ccco2)SC1=S)Nc1ccccc1C(=O)O	-81.7	?	22.4µM	11.2µM	31.6µM	0	-	33.6	19	19.2µM	0	24.1µM	Pol kappa inh-2=8.44
CCn1c(=O)c2cc(C(=O)NCCc3cc(OC)ccc3OC)sc2c2ccccc21	-	0	0	0	-	0	-	-	-	-	-	-
O=C(O)c1cccc(-n2cccc2/C=C/[N+](=O)[O-])c1	-88	14µM	?	2.8µM	20µM	3.5µM	21µM	15	5.4	17µM	0	19µM
O=C1/C(=C/C=C/c2ccco2)SC(=S)N1NS(=O)(=O)c1ccccc1	-81	4.5µM	1.8µM	1.1µM	8.9µM	?	4.1µM	2.7	1.7	4.8µM	0	7.6µM
O=C(O)c1ccccc1-c1c2cc(I)c(=O)c(I)c-2oc2c(I)c(O)c(I)cc12	-99	22µM	13µM	16µM	4.7µM	-	10µM	19	67	22µM	0	19µM	Pol kappa inh-2=30
CN1/C(=C\C=C2/C(=O)Oc3ccccc3C2=O)C(C)(C)c2ccccc21	0	?	0	89µM	27µM	45µM	-	75	54	15µM	-	0	Pol kappa inh-2=24

High-throughput results: PubChem BioAssay, National Center for Advancing Translational Sciences (NCATS)
